GPR32 ag: GPR32 (DRV1) agonism, beta-arrestin recruitment; 48,000 tested, 2.5% active; CHO-K1 GPR32 beta-arrestin PathHunter luminescence, 90 min; zero percent set by DMSO-only wells; activation, % at 76.9 µM; AID 1346428;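 active means activation of at least 60% and not above a set upper limit, about 1 call in 100 departs from these limits; inconclusive means activation of 40% to 60%, or above that upper limit; inactive means activation under 40%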
Target sequence (O75388 whole entry, looked up): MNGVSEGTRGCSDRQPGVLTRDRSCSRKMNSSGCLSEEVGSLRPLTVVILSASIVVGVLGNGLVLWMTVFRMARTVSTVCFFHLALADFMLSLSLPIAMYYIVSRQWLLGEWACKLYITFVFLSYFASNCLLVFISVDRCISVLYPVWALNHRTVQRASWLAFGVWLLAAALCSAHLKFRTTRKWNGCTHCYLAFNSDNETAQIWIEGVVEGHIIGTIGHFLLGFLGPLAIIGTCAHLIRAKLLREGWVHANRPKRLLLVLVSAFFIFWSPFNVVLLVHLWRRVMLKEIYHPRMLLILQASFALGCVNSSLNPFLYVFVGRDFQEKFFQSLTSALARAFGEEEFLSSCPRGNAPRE
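CHO-K1 cells stably expressing ProLink-tagged GPR32 and Enzyme Activator-tagged beta-arrestin were seeded at 2,500 cells/well overnight, exposed to compounds for 90 min at 37 °C, then read by beta-Gal complementation chemiluminescence after 1 h detection reagent.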
GALC G270D up: enhancers of human galactocerebrosidase G270D mutant activity in cells | P54803 | 145M-Twi-hGALC-G270D cells (Twitcher mouse brain line with human GALC G270D), HMU-beta-Gal fluorescence, 48 h | Potency, µM (highest dose often 57.5 µM), actives largely listed as activators | 45,000 tested, 0.1% active | AID 1159614; further: nearly all actives have a fitted effect of over 65% in size
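Fluorescence readout: HMU-β-gal cleavage by mutant GALC (0.1 mM final, citrate/phosphate pH 5.2 with 1 mg/mL taurocholate), stopped with carbonate/bicarbonate plus Triton X-100. Cells: murine Twitcher 145M-Twi expressing human G270D GALC; qHTS for activators.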
B2AR arrestin ag: ADRB2 beta-arrestin recruitment; 44,000 tested, under 10 active; Potency, µM (titrated, usually from 46.1 µM), most hits filed as activators; HTLA Tango cells, beta-arrestin recruitment, luciferase luminescence, 18 h
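Luminescence read-out: arrestin recruitment to recombinant beta2-AR releases tTA, inducing luciferase. Cells exposed 18 hr at 37 degrees C to up to 46 microM compound; %Activity from corrected signal, concentration-response curves classified by r2, magnitude and efficacy.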
TSG101-PTAP inh: blocks PTAP binding to human TSG101, validation. AID 1347069. Potency, µM (titrated, usually from 115 µM), usual class: inhibitors. Q99816. Fluorescence polarization, FITC-PTAP peptide/Tsg101, 20 min. 44,000 tested, under 10 active
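The Tsg101 binding domain, at 10 uM final, is mixed with compound and a FITC peptide bearing the PTAP motif (50 nM final). After 20 min at r.t., polarization is measured; actives defined by CRC class, efficacy cut-off 60% inhibition.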
Hits are given with their value; – = inactive; ? = inconclusive; · = not tested or not shown; ! = not confirmed by another sample. Rows were chosen to be rich in hits. Some 2.9% of all compounds tested hit in one or more screens of this group. Unless noted, the call rests on the fitted dose curve; in most records, active means well fitted curve in the direction sought with a large enough effect; inconclusive means small, poorly fitted or top-dose-only effect, or another doubt; inactive means no such curve, though single readings can be large; an effect the other way counts as inactive or inconclusive.

SMILES | GPR32 ag | GALC G270D up | B2AR arrestin ag | TSG101-PTAP inh
Cc1cccc(C(=O)Nc2ccc(-c3nc4cc(C(C)C)ccc4o3)cc2)c1 | – | – | – | –
Cc1ccc(Nc2c(-c3ccc(O)cc3)nc3cccc(C)n23)cc1 | 117 | – | – | –
Cc1nc(-c2ccc(Cl)cc2)oc1COC(C)(C)C(=O)O | – | – | · | ·
O=C(Cn1c(=O)oc2cc(S(=O)(=O)N3CCCC3)ccc21)NCc1ccc(Cl)cc1 | ? | – | – | –
Cc1c(-c2cccc(NC(=O)Nc3ccc(Cl)cc3)c2)nc2ncccn12 | ? | – | – | –
COc1cccc(-c2nn3c(=O)cc(CN4CCN(C(=O)/C=C/c5ccccc5)CC4)nc3s2)c1 | – | – | – | –
CCN(CC)c1ccc(NC(=O)CCS(=O)(=O)c2cc3c(cc2Cl)NC(=O)CO3)c(C)c1 | – | – | – | –
N#CC1(c2ccc(F)cc2)CCC(=O)CC1 | – | – | · | ·
Cc1ccccc1-c1nc(CN2CCCC(C(=O)NCc3ccc(Cl)cc3)C2)c(C)o1 (centres undefined) | – | – | – | –
Cc1cccc2nc(-c3cccnc3)c(Nc3ccc(C(C)C)cc3)n12 | 61 | – | – | –
CCc1c(C)nc2nc(-c3ccccc3)nn2c1NCc1ccc(C)cc1 | 72.2 | – | – | –
O=C(NCCc1csc2nc(-c3ccccc3F)nn12)c1ccco1 | – | – | – | –
Cc1cc(NC(=O)CCc2nc3cccnc3n2-c2ccccc2)ccc1Br | 65.8 | – | – | –
CCCCC(CC)CNC(=O)CCCc1nnc2n(CCC)c(=O)c3sccc3n12 (centres undefined) | 80 | – | – | –
CCOc1ccccc1C1CC(=O)NC(C)=C1C(=O)OCc1ccc(C)cc1 (centres undefined) | 60 | – | – | –
CC(=O)c1ccc(NC(=O)C2CCC(CNS(=O)(=O)c3cccs3)CC2)cc1 (centres undefined) | 108 | – | – | –
O=C(Cn1c(=O)oc2cc(S(=O)(=O)NCc3ccccc3)ccc21)NCc1ccc(F)cc1 | 111 | – | – | –
C[C@@]1(C2CCCC2)Cc2cc(OCC(=O)O)c(Cl)c(Cl)c2C1=O | – | · | · | ·
COc1ccc(CCNc2ncnc3c2cnn3-c2cccc(Cl)c2)cc1 | 114.1 | – | – | –
Cc1cc(=O)oc2cc(O)ccc12 | – | 28µM | · | ·
C=Cc1ccc(Cn2c(C(=O)O)c(CNCc3cccs3)c3ccc(C)cc32)cc1 | 96 | – | – | –
COc1ccc(CCn2nnnc2C2(c3ccc(C)cc3)CC2)cc1 | – | · | · | ·
COc1cc(NC(=O)CN(c2cc(C)cc(C)c2)S(=O)(=O)c2c(C)[nH]c(=O)[nH]c2=O)cc(OC)c1 | – | – | – | –
Cc1[nH]n2c(=O)cc(-c3ccc(Cl)cc3)nc2c1-c1ccccc1 | – | – | – | –
Cc1ccc(NC(=O)Cn2c(=O)oc3cc(S(=O)(=O)N4CCCCC4)ccc32)c(Cl)c1 | 111 | – | – | –
SMILES | GPR32 ag | GALC G270D up | B2AR arrestin ag | TSG101-PTAP inh
CCOc1ccc(CCNC(=O)CN2CCN(Cc3ccc(F)cc3Cl)C2=O)cc1OCC | 75.4 | – | – | –
CCn1c(=O)sc2cc(NS(=O)(=O)c3ccc(C)cc3)ccc21 | 61 | – | – | –
Cc1ccc(Cl)cc1N1CCN(C(=O)Cn2ncc3c4ccccc4n(C)c3c2=O)CC1 | – | – | – | –
O=C(CCCN1CCN(c2ccc(F)cc2)CC1)NC1c2ccccc2CSc2ccccc21 (centres undefined) | – | – | · | ·
COc1ccc(CCNC(=O)C(=O)NCC(c2cccs2)S(=O)(=O)c2ccc(F)cc2)cc1 (centres undefined) | 85 | – | – | –
Cc1ccc2nc3c(c(Nc4ccc(C)c(C)c4)c2c1)CCC3 | 101 | – | – | –
CCc1ccc(NCc2cc3cc4c(cc3n(CC(=O)Nc3ccc(OC)cc3)c2=O)OCO4)cc1 | – | – | – | –
c1ccc(CCNc2nc(-c3ccccc3)cs2)cc1 | – | – | · | ·
CCCCOc1cccc(C(=O)Nc2ccc3oc(-c4cccnc4)nc3c2)c1 | – | – | – | –
O=C(NCCc1ccc(Cl)cc1)c1ccc(CS(=O)Cc2cccc(Cl)c2)o1 (centres undefined) | – | – | – | –

High-throughput results (PubChem BioAssay)
